Consider 72 compounds from ChEMBL document CHEMBL3988442, “University of Dundee, Small-Polar-MMV Screening Library” (2021).

The campaign covered roughly 48,000 compounds. About 13,000 (27%) showed an effect of 50% or more. The list shows a part of the results.

The assay relates to Wolbachia pipientis. The assay is described as follows: Anti-Wolbachia Cell-Based Screen. The note with it: 5 µM. In kind it is functional. More on the design: scale not given: in the data most compounds retested in dose-response had high values.
Regarding `CCn1cc(NC(=O)NCC(O)CN2CCc3ccccc3C2)cn1` (configuration not stated), the “Percent Effect” value stood at 9.53%.

Take `CCc1oc(C(=O)NCCc2nc(C(=O)O)cs2)cc1CN1CCCC1`: the “Percent Effect” value is given as 10.42%.

Take `CS(=O)(=O)N1C[C@H]2CCC[C@@]2(COCC2CCOCC2)C1`: the “Percent Effect” value is given as -10.38%.

Consider `O=S(=O)(c1ccc2c(c1)OCCO2)N1CCC(OCc2ccccn2)C1` (configuration not stated), for which the “Percent Effect” value is reported as -6.121%.

`CN(CCc1ccccn1)C(=O)c1cnn(-c2ccccc2F)c1N`: the “Percent Effect” value is 110.9%.

Turning to `CC(NCc1ccccc1O)c1ccc(-n2ccnc2)cc1` (configuration not stated), the “Percent Effect” value is listed as 4.863%.

As to `Cc1ccc(CNCc2ccc(N3CCC(CO)CC3)nc2)c(C)c1.Cl`, the “Percent Effect” value was 6.349%.

With `COc1ccc(CC(C)Nc2cccc(SC)c2)cc1` (configuration not stated), the “Percent Effect” value was found to be 111.5%.

For the compound `CCCn1ncc(CN2CCCCC2CCCOC)c1C` (configuration not stated), the “Percent Effect” value is listed as -0.2831%.

For the compound `Cc1ccc(C)c(C(NC2CCCC2)c2cccnc2)c1` (configuration not stated), the “Percent Effect” value is listed as -43.53%.

`COC(=O)c1ccc(NC(=O)CNCc2ccco2)cc1`: the “Percent Effect” value is listed as -10.44%.

`CCS(=O)(=O)N1CCC2(CC(=O)N(c3ccc4c(c3)OCO4)C2)C1` (configuration not stated): the “Percent Effect” value is -0.7388%.

Regarding `CC(C)[C@H]1COC(=O)N1CC(=O)N1CCCN(C(=O)c2ccoc2)CC1`, the “Percent Effect” value was -24.24%.

`CC(C)(C)SCCN1CC(=O)N2CC[C@@H](O)C[C@H]2C1=O`: the “Percent Effect” value was found to be 105.3%.

On to `COc1ccccc1N1CCC(CNCc2cccc(O)c2)C1` (configuration not stated), for which the “Percent Effect” value came out at -3.366%.

With `Cn1c(Cn2ccnc2)nnc1C1CCN(C(=O)c2ccccn2)CC1`, the “Percent Effect” value worked out at 107.7%.

In the case of `CS(=O)(=O)NC1(CCc2ccc(NC(=O)C3CC3)nc2)CCCCC1`, the “Percent Effect” value is 95.32%.

For the compound `CC(CCc1ccc(O)cc1)NC1CCN(S(C)(=O)=O)CC1` (configuration not stated), the “Percent Effect” value is reported as 7.002%.

`COC[C@H](C)Nc1cc(C)c2ccc(SC)cc2n1`: the “Percent Effect” value is reported as 11.13%.

For the compound `CCN1CCC(CC(=O)N2CCn3cccc3C2c2cccnc2)CC1` (configuration not stated), the “Percent Effect” value turned out to be -1.172%.

Take `O=c1[nH]c(NC2CCCC2)nc2nccc(-c3ccco3)c12`: the “Percent Effect” value is reported as 15.07%.

Consider `CNc1nc(C(=O)N2CCC3(CCCN(CCOC)C3=O)C2)cs1` (configuration not stated), for which the “Percent Effect” value is listed as -30.8%.

With `O=C(Nc1ccc(-c2ccccc2)cc1)N1C[C@@H]2CNC[C@]2(C(=O)O)C1`, the “Percent Effect” value is 6.586%.

As for `COCc1ccc(C(=O)N2CCCN(Cc3cscn3)CC2)cc1`, the “Percent Effect” value is recorded as 110%.

Take `Cc1ccc(CC(=O)NC(C)C(=O)N2CCS(=O)(=O)CC2)s1` (configuration not stated): the “Percent Effect” value is on record as 0.993%.

For `CCn1cnnc1CNC(=O)N(C)Cc1cccc(Cl)c1Cl`, the “Percent Effect” value is given as -4.031%.

Consider `O=C(O)C(F)(F)F.O=S(=O)(NC[C@]12COC[C@H]1CN(c1ncc(F)cn1)C2)C1CC1`, for which the “Percent Effect” value is reported as 7.707%.

For the compound `Nc1cc(C(=O)NCC2CCN(Cc3ccncc3F)C2)ccn1` (configuration not stated), the “Percent Effect” value is -104.6%.

As to `Cc1cc(CC(=O)NC(C)c2ccc(OCC3CC3)c(F)c2)n[nH]1` (configuration not stated), the “Percent Effect” value was determined as -4.858%.

As for `COc1ccc(C(=O)N(c2ccc(OC)c(F)c2)C(C)C)cn1`, the “Percent Effect” value is listed as 3.547%.

As to `Cn1cnc(-c2nc(C(=O)NC3CC3)c3ccccn23)c1`, the “Percent Effect” value is given as -8.322%.

`CO[C@H]1CCN(S(=O)(=O)c2cn(C)cn2)[C@H]1Cc1ccccc1.O=C(O)C(F)(F)F`: the “Percent Effect” value was 1.513%.

Turning to `CCc1[nH]c2c(CNC(=O)C3CCCN(C)C3)cc(C)cc2c1C` (configuration not stated), the “Percent Effect” value was -27.93%.

With `Cc1nc(C)n(CC2CN(CCc3cccs3)CCO2)n1` (configuration not stated), the “Percent Effect” value was -47.87%.

Turning to `O=C(CC1CCN(CCc2ccccc2)CC1)N1CCCOCC1`, the “Percent Effect” value was 161.2%.

Regarding `CC(C)c1nc2c(n1C)CCN(CC(=O)Nc1ccncc1)C2`, the “Percent Effect” value amounted to 127.6%.

On to `Cc1cnccc1-n1nc(C(C)C)nc1CS(C)(=O)=O`, for which the “Percent Effect” value is on record as -11.94%.

Turning to `Cc1n[nH]c(C)c1NC(=O)CN1CCOC(Cn2cccn2)C1` (configuration not stated), the “Percent Effect” value amounted to 4.084%.

Turning to `Cn1cnnc1C1CCCN(C(=O)c2ccccn2)C1` (configuration not stated), the “Percent Effect” value was 140.5%.

Consider `C[C@@H]1CN(CC(C)(C)N2CCOCC2)C[C@@]1(O)C1CC1`, for which the “Percent Effect” value is 17.03%.

With `O=S(=O)(C1CC1)N1Cc2nccn2CC(Cn2cncn2)C1` (configuration not stated), the “Percent Effect” value is 116.3%.

Regarding `Cc1ccc(CN2CC(O)CN(C(=O)C3CC3)CC2=O)cc1` (configuration not stated), the “Percent Effect” value was 98.84%.

Regarding `CC[C@@H]1N(Cc2ccco2)CCC[C@]12CCC(=O)N2C.O=C(O)C(F)(F)F`, the “Percent Effect” value was found to be 98.83%.

In the case of `CN(CC(=O)NC(C)(C)C)Cc1cccc2c1OCCO2`, the “Percent Effect” value turned out to be -43.12%.

Take `CCN1Cc2c(C(=O)NC(C)C)ncn2-c2ccccc2S1(=O)=O`: the “Percent Effect” value is -5.811%.

As to `CN(C)c1ccc(CCCNC(=O)Nc2ccc(C#N)cc2)cc1`, the “Percent Effect” value is 14.16%.

In the case of `Cc1nc2c(N3CCC(O)(Cn4ccnc4)CC3)ncnc2o1`, the “Percent Effect” value is reported as 2.472%.

With `COc1cccc(OC)c1C(=O)NCC(c1cccn1C)N1CCCC1` (configuration not stated), the “Percent Effect” value is reported as 106.6%.

As to `Cn1cncc1-c1nnc([C@H]2CCN(Cc3ccc(CO)o3)C2)o1`, the “Percent Effect” value is -1.062%.

`O=C(NCCN1CCOCC1)c1ccc(-c2ccc(F)cc2)nc1O`: the “Percent Effect” value was -1.382%.

Consider `CN1CCC(NC(=O)Nc2ccc(Cl)c(F)c2)C1=O` (configuration not stated), for which the “Percent Effect” value was 7.915%.

As for `O=C(Cn1ccc2ccccc21)N1CCC(Oc2ncccc2Br)CC1`, the “Percent Effect” value is given as 10.7%.

With `Cc1nnc(NCc2ccc(Cl)cc2)o1`, the “Percent Effect” value was determined as -6.045%.

`Cc1nc(CN2CCc3ncnc(C4CC4)c3CC2)cs1.O=C(O)C(F)(F)F`: the “Percent Effect” value is -1.319%.

Take `COc1ccc(C(=O)N(CCO)Cc2ccccc2)c(OC)n1`: the “Percent Effect” value is on record as 150.7%.

As for `CCc1nc(CC(=O)N2CCCC2Cn2cccn2)cs1` (configuration not stated), the “Percent Effect” value was determined as -8.177%.

With `COc1cc(CN(C)C(=O)NCCC2CCCO2)ccc1SC` (configuration not stated), the “Percent Effect” value worked out at -4.598%.

With `CC(=O)NCc1noc2c1CN(Cc1cnn(C)c1)CC2`, the “Percent Effect” value is given as 0.2145%.

Consider `Cc1ncsc1-c1nnc(C2CCN(Cc3ccccc3Cl)CC2)o1`, for which the “Percent Effect” value was determined as 122.3%.

Take `O=C(NCc1ccco1)C1CCCN1Cc1nc(-c2ccco2)no1` (configuration not stated): the “Percent Effect” value is reported as -1.216%.

Take `CSCCC(=O)N1C[C@@H](C)[C@](O)(C(C)C)C1`: the “Percent Effect” value came out at 109.4%.

As for `O=C(O)C(F)(F)F.O=S(=O)(Cc1ccccc1)N1CCCn2cnc(CN3CCCC3)c2C1`, the “Percent Effect” value is given as -19.91%.

For the compound `O=C(Nc1ccccc1OC1CCOC1)c1cc[nH]n1` (configuration not stated), the “Percent Effect” value was -3.911%.

Regarding `CCNC(c1ccc(Br)cc1)c1cccnc1` (configuration not stated), the “Percent Effect” value is reported as 106.3%.

As to `CCNc1ncc(C(=O)N2CCOC(CCCc3ccccc3)C2)cn1` (configuration not stated), the “Percent Effect” value was 15.39%.

On to `Cc1ccc(N2CCCc3sc(C(=O)NCc4cccnc4)nc32)nn1`, for which the “Percent Effect” value is reported as 10.28%.

Turning to `CCNC(=O)[C@@H]1C[C@H](NC(=O)c2cc(=O)[nH]c3ccc(C)cc23)CN1C`, the “Percent Effect” value stood at 116.2%.

`CC[C@H](CO)NC(=O)c1coc(COc2cccc(F)c2F)n1`: the “Percent Effect” value is listed as -21.32%.

Regarding `COc1ccc(CN2CCC(C(N)=O)CC2)cc1SC(F)(F)F`, the “Percent Effect” value amounted to 0.6878%.

Turning to `Cn1c(N)nnc1SC1CCCN(c2ccccc2F)C1=O` (configuration not stated), the “Percent Effect” value is reported as -7.514%.

For the compound `CO[C@@H]1CC[C@H]2[C@H]1OCCN2S(=O)(=O)C1CC1`, the “Percent Effect” value was found to be 111.8%.

With `CC(=O)N(Cc1ncc(C)o1)C1CCN(Cc2csc(C)n2)C1` (configuration not stated), the “Percent Effect” value is 123.5%.
